{"source": "PubChem BioAssay AID1224817", "about": "(Yan Lab, Georgia Cancer Center, Augusta University, 2016)", "note": "Where “and” joins values, the source holds several entries; their conditions need not be identical. Equal entries are not always repeated. The campaign covered roughly 2,000 compounds. About 25 (1%) were called active. The sample as a whole holds a higher share of actives than the screen did. Unmarked numbers belong to inactive results.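 Rule for the calls: active = log2 luciferase ratio at or below -0.5849, meaning signal at two thirds of solvent-only control or lower; inactive = the rest.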", "data": [{"experiment": "inhibitors of EIF4E gene expression, primary screen, cell-based, HT1080, luciferase reporter (AID 1224817);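 note: luciferase reports endogenous eIF4E expression since it is co-expressed from the native EIF4E locus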", "settings": "HT1080 EIF4E-luc2 knock-in reporter, 16 h, at 2.5 µM, hits give low values", "values": [{"smiles": "O=C(O)C1C(C(=O)O)C(C(=O)O)C1C(=O)O", "note": "(stereo not drawn)", "log2 luciferase activity ratio": -0.115}, {"smiles": "COC(=O)[C@]1(C)CCC[C@]2(C)C3=CC(=O)[C@@]4(C(C)C)O[C@H]4[C@]3(O)CC[C@@H]12", "log2 luciferase activity ratio": -0.359}, {"smiles": "O=C(O)CNC(=O)c1ccccc1O", "log2 luciferase activity ratio": 0.226}, {"smiles": "Clc1ccc2c(NCCNC3CCCCC3)ccnc2c1", "log2 luciferase activity ratio": -0.0725}, {"smiles": "N=C(N)SCc1cccc2c(=O)cc(-c3ccccc3)oc12", "log2 luciferase activity ratio": -0.583}, {"smiles": "C=C1C(=O)OC2CC(C)C3(O)CCC(=O)C3(C)CC12", "note": "(stereo not drawn)", "log2 luciferase activity ratio": -0.237}, {"smiles": "Cc1cc(N2CCCCC2)nc2ccc(Cc3ccc4nc(N5CCCCC5)cc(C)c4c3)cc12", "log2 luciferase activity ratio": 0.559}, {"smiles": "O=C(O)/C(=C\\c1ccc(O)cc1)c1cccc2ccccc12", "log2 luciferase activity ratio": -0.199}, {"smiles": "COc1cc2c(cc1OC)C(CCN)=NCC2", "log2 luciferase activity ratio": -0.216}, {"smiles": "O=C(O)CCSC1=NCCN1", "log2 luciferase activity ratio": -0.275}, {"smiles": "C[n+]1cccc(/C=C/c2ccc3cccc(O)c3n2)c1", "log2 luciferase activity ratio": 0.721}, {"smiles": "Cn1cnc([N+](=O)[O-])c1Sc1nc(N)nc2c1ncn2C1CC(O)C(CO)O1", "note": "(stereo not drawn)", "log2 luciferase activity ratio": "-0.645 (active)"}, {"smiles": "O=C(O)C1OC1C(=O)O", "note": "(stereo not drawn)", "log2 luciferase activity ratio": -0.131}, {"smiles": "CCCCN(c1ccccc1)c1ncnc2c1cnn2C", "log2 luciferase activity ratio": -0.0702}, {"smiles": "C/C(=N\\[N+](C)(C)C)c1ccc(C)c(C)c1", "log2 luciferase activity ratio": -0.284}, {"smiles": "NC(=O)/C(=C\\c1ccncc1)c1cccc2ccccc12", "log2 luciferase activity ratio": -0.0804}, {"smiles": "Cc1ccc(C)c(C2NC(=O)c3ccccc3N2)c1", "note": "(stereo not drawn)", "log2 luciferase activity ratio": "-0.685 (active)"}, {"smiles": "Cc1cc(N=Cc2c(CO)cnc(C)c2O)c(N=Cc2c(CO)cnc(C)c2O)cc1C.[Zn]", "log2 luciferase activity ratio": 0.374}, {"smiles": "CS(=O)(=O)Nc1ccc(Nc2c3ccccc3nc3ccccc23)cc1", "log2 luciferase activity ratio": 0.308}, {"smiles": "O=C(O)CSCC(=O)c1ccccc1", "log2 luciferase activity ratio": -0.355}, {"smiles": "O=C(O)c1cccc(CN2CCCCC2)c1", "log2 luciferase activity ratio": 0.0092}, {"smiles": "O=C1OC(c2ccc(O)c(-c3ccccc3)c2)(c2ccc(O)c(-c3ccccc3)c2)c2c(Cl)c(Cl)c(Cl)c(Cl)c21", "log2 luciferase activity ratio": -0.153}, {"smiles": "O=C(Nc1ccc(Nc2ccc3c(c2)C(=O)c2ccccc2C3=O)c2c1C(=O)c1ccccc1C2=O)c1ccccc1", "log2 luciferase activity ratio": 0.326}, {"smiles": "N=C(N)SCCN1CCCCC1", "log2 luciferase activity ratio": 0.0135}, {"smiles": "O=S(=O)(O)C(c1ccccc1)C(O)c1ccccc1", "note": "(stereo not drawn)", "log2 luciferase activity ratio": -0.161}, {"smiles": "CC(=O)NC1CONC1=O", "note": "(stereo not drawn)", "log2 luciferase activity ratio": -0.303}, {"smiles": "OCCN(CO)CO", "log2 luciferase activity ratio": -0.297}, {"smiles": "N=C(N)c1ccc(/C=C/c2ccc(C(=N)N)cc2)cc1", "log2 luciferase activity ratio": -0.247}, {"smiles": "CN(C)Cc1cc(C(=O)O)cc(CN(C)C)c1O", "log2 luciferase activity ratio": -0.293}, {"smiles": "C/C=C/c1cc2c(c(=O)o1)C(=O)[C@@H](O)[C@H](C)O2", "log2 luciferase activity ratio": 0.166}, {"smiles": "CN1CCN(CC(=O)N2c3ccccc3Sc3cc4ccccc4cc32)CC1", "log2 luciferase activity ratio": 0.0693}, {"smiles": "NNC(=O)CS(=O)(=O)Nc1ncccn1", "log2 luciferase activity ratio": -0.266}, {"smiles": "CC(=O)Nc1ccc(-c2cc(C(=O)O)c3cc4ccccc4cc3n2)cc1", "log2 luciferase activity ratio": 0.356}, {"smiles": "O=C(O)c1nn(-c2ccc(Cl)cc2)c2c1C(=O)c1ccccc1C2=O", "log2 luciferase activity ratio": 0.061}, {"smiles": "NCCSc1nc(-c2ccccc2)c(-c2ccccc2)o1", "log2 luciferase activity ratio": -0.0133}, {"smiles": "O=C(O)[C@@H]1[C@H](C(=O)O)[C@H](C(=O)O)C[C@@H]1C(=O)O", "log2 luciferase activity ratio": -0.306}, {"smiles": "O=C(O)C(=O)/C=C(\\O)c1ccc(Br)cc1", "log2 luciferase activity ratio": -0.065}, {"smiles": "O=C(O)CCn1cnc2c(=S)nc[nH]c21", "log2 luciferase activity ratio": -0.179}, {"smiles": "Nc1nc2c(c(=O)[nH]1)NC(CCNc1ccc(C(=O)O)cc1)CN2", "note": "(stereo not drawn)", "log2 luciferase activity ratio": -0.0715}, {"smiles": "Nc1ccc(N=Nc2ccc(-c3ccc(O)cc3)cc2)c2ccc(S(=O)(=O)O)cc12", "log2 luciferase activity ratio": 0.247}, {"smiles": "NCC(=O)Nc1ccccc1", "log2 luciferase activity ratio": "-0.679 (active)"}, {"smiles": "COc1ccc2c(c1)O[C@H]1c3ccc(O)cc3OC[C@@H]21", "log2 luciferase activity ratio": 0.161}, {"smiles": "Cc1ccc(C2(C)CC/C(=N/N=C3/CCC(C)(c4ccc(C)c(C)c4)c4cc(C)c(C)cc43)c3cc(C)c(C)cc32)cc1C", "note": "(stereo not drawn)", "log2 luciferase activity ratio": 0.135}, {"smiles": "OC(Cc1ccccc1)(Cc1ccccc1)c1ccccc1", "log2 luciferase activity ratio": -0.0177}, {"smiles": "CN1CC(c2ccccc2)C(O)(C2(c3ccccc3)CN(C)CC(c3ccccc3)C2=O)C(c2ccccc2)C1", "note": "(stereo not drawn)", "log2 luciferase activity ratio": -0.0781}, {"smiles": "Oc1cccnc1CN1CCCCC1", "log2 luciferase activity ratio": "-0.635 (active)"}, {"smiles": "NC(CCCCO)C(=O)O", "note": "(stereo not drawn)", "log2 luciferase activity ratio": 0.0343}, {"smiles": "CC1(C)CC23C4COC(=O)C2CCC1C3CC4=O", "note": "(stereo not drawn)", "log2 luciferase activity ratio": 0.113}, {"smiles": "Cn1c(=S)c2[nH]c(SCCCc3ccccc3)nc2n(C)c1=O", "log2 luciferase activity ratio": 0.0675}, {"smiles": "O=C(O)C1Cc2c([nH]c3ccccc23)C(CCCCO)N1", "note": "(stereo not drawn)", "log2 luciferase activity ratio": -0.0145}, {"smiles": "O=C(CSc1nc2ccccc2s1)c1sc2sc3ccccc3[n+]2c1[O-]", "log2 luciferase activity ratio": 0.244}, {"smiles": "COc1ccc(CCN(C)CCCC(C#N)(c2ccc(OC)c(OC)c2)C(C)C)cc1OC", "note": "(stereo not drawn)", "log2 luciferase activity ratio": "-0.662 (active)"}, {"smiles": "NC(CC(=O)O)(Cc1ccccc1)C(=O)O", "note": "(stereo not drawn)", "log2 luciferase activity ratio": -0.129}, {"smiles": "CC12CCC3c4ccc(O)cc4CCC3C1C/C(=N\\O)C2O", "note": "(stereo not drawn)", "log2 luciferase activity ratio": -0.14}, {"smiles": "O=C(O)C(O)C(O)C(O)C(=O)CO", "note": "(stereo not drawn)", "log2 luciferase activity ratio": -0.272}, {"smiles": "O=C(O)c1ccc(C(=O)O)c(C(=O)O)c1.[NH-]C1CCCCC1[NH-].[Pt+2]", "log2 luciferase activity ratio": 0.127}, {"smiles": "COc1cccc2c1C(CO)N1C(C#N)C3CC(C(=O)O)C(C1C2)N3C", "note": "(stereo not drawn)", "log2 luciferase activity ratio": "-1.55 (active)"}, {"smiles": "CN(CCO)Cc1ncccc1O", "log2 luciferase activity ratio": "-0.625 (active)"}, {"smiles": "CN(C)CC(O)c1ccc(Cl)c2ccccc12", "note": "(stereo not drawn)", "log2 luciferase activity ratio": -0.0364}, {"smiles": "O=[N+]([O-])c1nccn1CC(O)CN1CCCCC1", "note": "(stereo not drawn)", "log2 luciferase activity ratio": 0.364}, {"smiles": "COC1/C=C\\C=C(/C)C(=O)NC2=CC(=O)C(N)=C(CC(C)CC(OC)C(O)C(C)C=C(C)C1OC(N)=O)C2=O", "note": "(stereo not drawn)", "log2 luciferase activity ratio": "-1.05 (active)"}, {"smiles": "O=C(O)Cc1c[nH]c2ccc(F)cc12", "log2 luciferase activity ratio": "-0.736 (active)"}, {"smiles": "O=C1c2cccc(O)c2C(=O)c2c(OC3OC(CO)C(O)C(O)C3O)cccc21", "note": "(stereo not drawn)", "log2 luciferase activity ratio": -0.141}, {"smiles": "Cc1cc(=O)oc2c(OS(C)(=O)=O)c(OS(C)(=O)=O)ccc12", "log2 luciferase activity ratio": 0.0541}, {"smiles": "CC(C)(C)c1ccc(CN2CCN(C(c3ccccc3)c3ccc(Cl)cc3)CC2)cc1", "note": "(stereo not drawn)", "log2 luciferase activity ratio": -0.0054}, {"smiles": "O=C(O)C1CC[N-]CC1.O=C(O)C1CC[N-]CC1.[Cl][Pt+2]([Cl])([Cl])[Cl]", "log2 luciferase activity ratio": -0.241}, {"smiles": "Nc1ccc2[nH]cc(CCC(=O)O)c2c1", "log2 luciferase activity ratio": -0.0435}, {"smiles": "CC1=C2[C@H]3OC(=O)[C@@H](C)[C@@H]3CC[C@@]2(C)C=C/C1=N\\O", "log2 luciferase activity ratio": -0.026}, {"smiles": "NC(N)=NC(N)=Nc1c(F)c(F)c(F)c(F)c1F", "log2 luciferase activity ratio": 0.115}, {"smiles": "C/C(=N\\NC(=O)c1ccncc1)c1ccccc1Cl", "log2 luciferase activity ratio": 0.497}, {"smiles": "CC1/C=C/C=C/CC/C=C/C=C/C=C/C=C/C(OC2OC(C)C(O)C(N)C2O)CC2OC(CC(O)C(O)CCC(O)CC(O)CC(O)CC(=O)OC(C)C(C)C1O)CC(O)C2C(=O)O", "note": "(stereo not drawn)", "log2 luciferase activity ratio": "-0.0951 and -0.0559"}, {"smiles": "NNC(=O)CCc1ccc2ccc3ccccc3c2c1", "log2 luciferase activity ratio": -0.0063}, {"smiles": "CN(C)Cc1ccc(O)c(CN(C)C)n1", "log2 luciferase activity ratio": -0.0218}, {"smiles": "O=C(O)CNc1ccc(C(=O)O)cc1", "log2 luciferase activity ratio": "-0.647 (active)"}, {"smiles": "COC(=O)[C@@]12OC[C@]34[C@H]([C@@H](O)[C@@H]1O)[C@@]1(C)C=C(OC5OC(CO)C(O)C(O)C5O)C(=O)[C@@H](C)[C@@H]1C[C@H]3OC(=O)[C@H](OC(=O)/C=C(\\C)C(C)C)[C@@H]24", "note": "(stereo partly drawn)", "log2 luciferase activity ratio": 0.215}, {"smiles": "O=C1C(Cl)=C(Sc2nnc3c4ccccc4c4ccccc4c3n2)C(=O)c2ccccc21", "log2 luciferase activity ratio": 0.552}, {"smiles": "CN1CCN(c2nc3c(c(=O)n(C)c(=O)n3C)n2C)CC1", "log2 luciferase activity ratio": -0.0962}, {"smiles": "C=C1C(=O)OC2C1C(OC(=O)/C(C)=C/COC(C)=O)CC1(CO1)C1C(O)C=C(C)C21", "note": "(stereo not drawn)", "log2 luciferase activity ratio": -0.477}, {"smiles": "OCC1OC(n2cnc3c(/C=C(/O)c4ccccc4)ncnc32)C(O)C1O", "note": "(stereo not drawn)", "log2 luciferase activity ratio": 1.58}, {"smiles": "Cc1c2cccc(Sc3ccccc3)c2c2c3c(cccc13)[S+](c1ccccc1)C2", "note": "(stereo not drawn)", "log2 luciferase activity ratio": 0.38}, {"smiles": "N=C1C(O)C2(I)c3ccccc3N3C(=N)C(O)C4c5ccccc5N1C4C32", "note": "(stereo not drawn)", "log2 luciferase activity ratio": 0.988}, {"smiles": "COc1cccc2[nH]c(-c3ccccn3)nc12", "log2 luciferase activity ratio": 1.75}, {"smiles": "Nc1ccccc1N=Nc1c(S(=O)(=O)O)cc2cc(S(=O)(=O)O)cc(O)c2c1O", "log2 luciferase activity ratio": -0.0279}, {"smiles": "Cc1ccc2nc(-c3ccc(NC(=O)c4ccc(N)cc4)c(S(=O)(=O)O)c3)sc2c1", "log2 luciferase activity ratio": 0.394}, {"smiles": "Cn1c([N+](=O)[O-])cnc1CN1CCN(CCO)CC1", "log2 luciferase activity ratio": 0.268}, {"smiles": "c1ccc2cc(-c3cc(-c4cc(-c5ccc6ccccc6c5)on4)no3)ccc2c1", "log2 luciferase activity ratio": 0.0163}, {"smiles": "CC1(CC(=O)O)OC2CCCCCC2O1", "note": "(stereo not drawn) (tested in a mixture with another compound)", "log2 luciferase activity ratio": 0.0163}, {"smiles": "Cc1nn(-c2ccc(S(=O)(=O)[O-])cc2)c([O-])c1N=[N+](C)c1ccc(-c2ccc(N=Nc3ccc4c(S(=O)(=O)[O-])cc(S(=O)(=O)[O-])c(N)c4c3[O-])c([O-])c2)cc1[O-].[Cu+2].[Cu+2].[Na+]", "log2 luciferase activity ratio": 0.162}, {"smiles": "OCCNc1ncnc2c1ncn2C1OC(CO)C(O)C1O", "note": "(stereo not drawn)", "log2 luciferase activity ratio": -0.0424}, {"smiles": "NCC(=O)C(O)C(O)C(O)CO", "note": "(stereo not drawn)", "log2 luciferase activity ratio": 0.229}, {"smiles": "O=C(O)C1C(C(=O)O)C2C(=O)C=CC1N2Cc1ccccc1", "note": "(stereo not drawn)", "log2 luciferase activity ratio": 0.0328}, {"smiles": "Cc1ncc(COP(=O)(O)O)c(C)c1O", "log2 luciferase activity ratio": 0.148}, {"smiles": "O=C(N/N=C/c1ccc2c(c1)CCC2)c1ccccc1O", "log2 luciferase activity ratio": 0.157}]}]}
